Hits are enriched below; roughly 21% of the tested compounds scored in any of these assays.
Pf growth 48h – P. falciparum growth inhibition at 48 hours (one generation). 310,000 compounds, 5.9% hits. P. falciparum luciferase growth in erythrocytes, 48 h. Potency, µM (highest dose often 28.7 µM), most hits filed as inhibitors
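In quantitative HTS format, infected erythrocytes bearing luciferase-reporter parasites were treated for a single generation at 37 C. Luminescence after adding detection reagent served as the growth measure.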
Pf growth 96h – P. falciparum growth inhibition at 96 hours. P. falciparum luciferase reporter growth, 96 h. Potency, µM (highest dose often 28.7 µM), most hits filed as inhibitors. 320,000 compounds, 6.9% hits. AID 504834
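Compounds incubated with erythrocytes infected by luciferase-expressing P. falciparum (2% hematocrit, 0.05% parasitemia final) for 96 hours, 37 C in 5% CO2. Growth inhibition scored as decreased luciferase luminescence.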
Shiga toxin inh – Shiga toxin inhibition; AID 2315; inhibition, % at 38.7 µM; 290,000 compounds, 9.2% hits; Vero cells, Shiga toxin protein synthesis inhibition reporter; in the data active = inhibition mostly above about 28%, no sharp cut-off; inactive = mostly below about 43%
Cycloheximide cs – counter-screen for Shiga toxin inhibitors: cycloheximide protein synthesis inhibition; cell reporter, cycloheximide protein synthesis inhibition counterscreen; max response, %; 300,000 compounds, 12% hits; in the data active = max response mostly above about 13%, no sharp cut-off; inactive = mostly below about 14%; note: read at 38.3 µM for the half of the compounds with a filed dose
Of the large screens only hits and unclear results are named; the others gave an inactive call. Unless noted, calls come from the whole dose curve; as a rule, active = well fitted inhibition curve with a large enough effect; inconclusive = small, poorly fitted or top-dose-only effect, or another doubt; inactive = no such curve, though single readings can be large or run the other way.

O=C(C1CCN(C2CCN(C/C(Cl)=C/c3ccccc3)CC2)CC1)N1CCOCC1	Pf growth 96h 10µM
OC(CNCc1ccccc1Cl)C(F)(F)F (stereo unspecified)	none
Oc1ccccc1Oc1c(F)c(F)nc(N2CCCC2)c1F	Pf growth 48h inconclusive, Pf growth 96h inconclusive
COc1ccc2c(c1)-c1nc(/N=C/c3c(O)ccc4ccccc34)sc1CC2	Pf growth 96h 4.7µM
CCOc1ccc(/C(O)=C2/C(=O)C(=O)N(CCCN3CCOCC3)C2c2ccc(C)cc2)cc1C (stereo unspecified)	none
COc1ccc(OC)c(C(=O)/C=C/c2cccnc2)c1	Pf growth 48h inconclusive, Pf growth 96h 7.38µM
C=CCN(C(=O)c1ccc(Cl)cc1)c1ccccc1C(=O)NCC(=O)O	none
COc1ccc(OC)c(CNC(=O)C2CCC(=O)N2C(C)C)c1 (stereo unspecified)	Pf growth 96h inconclusive
Cc1c(CNC(=O)C2CCC(=O)N(CCc3ccccc3)C2)cnn1C (stereo unspecified)	none
COc1ccc(CCNC(=O)c2ccc3c(c2)OCO3)cc1	Cycloheximide cs 27
Cc1ccnc(NC(=O)c2ccc(OCC3CCCO3)cc2)c1 (stereo unspecified)	none (no result: Shiga toxin inh, Cycloheximide cs)
COc1ccc(/C=C2/C(=O)C(C)(C(C)C)CCC2C)cc1 (stereo unspecified)	none
Cc1nn(-c2ccccc2)c(Cl)c1C1C(C#N)=C(N)Oc2n[nH]c(C)c21 (stereo unspecified)	none
CC(=O)N1c2ccc(Cl)cc2C2C=CCC2C1c1cccc2ccccc12 (stereo unspecified)	Pf growth 48h 13.1µM
COc1ccc(C(=O)C[n+]2ccc(N(C)C)cc2)cc1	Pf growth 48h 1.2µM, Pf growth 96h inconclusive
CCOc1cc(CNCCCN2CCOCC2)cc(Cl)c1OCC(=O)NC(C)(C)C	Pf growth 48h inconclusive
CNC(=S)N1CCN(c2ccc([N+](=O)[O-])cc2)CC1	Pf growth 48h inconclusive, Pf growth 96h 13µM
CC(=O)NCCc1ccc(S(=O)(=O)N2CCOCC2)cc1	none (no result: Pf growth 96h)
Cc1ccc(S(=O)(=O)CCC(=O)OCC(=O)Nc2cc(F)ccc2C)cc1	none (no result: Shiga toxin inh, Cycloheximide cs)
CC(Oc1ccc(F)cc1)C(=O)Nc1ccccc1C(=O)N1CCCCC1 (stereo unspecified)	none (no result: Shiga toxin inh, Cycloheximide cs)
C/C(=N\NC(=S)NC(C)C)c1ccccc1OC(F)F	Pf growth 96h 8.3µM
CC(/C=N/Nc1nnc(C)c(=O)[nH]1)=C\c1ccccc1	Shiga toxin inh 81.2, Cycloheximide cs 26.3
O=C(CCc1ccccc1)N1CCN(Cc2ccc(F)cc2Cl)CC1	Pf growth 48h inconclusive
N#Cc1ccsc1NC(=O)C1=COCCO1	Pf growth 96h inconclusive (no result: Shiga toxin inh, Cycloheximide cs)
COc1ccc(-c2cc(C(=O)Nc3ccccc3)on2)cc1	Shiga toxin inh 124, Cycloheximide cs 19
BrCC1C[n+]2c(SCc3ccccc3)nc3sc4c(c3c2O1)CCCC4 (stereo unspecified)	Shiga toxin inh 80.3, Cycloheximide cs 30.6
O=C(COc1cc2oc(=O)cc(-c3ccccc3)c2cc1Cl)NCCN1CCOCC1	none
CCOC(=O)Cc1csc(N/N=C\c2ccccc2OC)n1	Shiga toxin inh 50.4, Cycloheximide cs 23.9
Cc1ccc2c(c1)N(CC(=O)Nc1ccccc1F)C(=O)CO2	Pf growth 96h 2.9µM
Fc1ccc(-c2nnn(Cc3ccccc3Cl)n2)cc1	Shiga toxin inh 99, Cycloheximide cs 36
Cc1cccn2c(=O)c3cc(C(=O)NCCN4CCOCC4)c(=N)n(Cc4ccc(F)cc4)c3nc12	Pf growth 48h inconclusive, Pf growth 96h 3.7µM
CCOc1ccc(-c2cc(C(=O)NCCCn3ccnc3)c3cc(Br)ccc3n2)cc1	Pf growth 48h 1.7µM, Pf growth 96h inconclusive
CN(C(=O)c1ccc(NC(=O)Cc2ccc(NC(=O)C3CCN(C(=O)c4ccccc4)CC3)cc2)cc1)C1CC1	Pf growth 48h inconclusive, Pf growth 96h 6.57µM (no result: Shiga toxin inh, Cycloheximide cs)
CN(Cc1nc(-c2cccs2)no1)CC(O)c1ccccc1 (stereo unspecified)	Shiga toxin inh 56, Cycloheximide cs 44
O=Cc1ccc(N2N=C(c3ccccc3)CC2c2ccccc2)cc1 (stereo unspecified)	none
O=C(Oc1cccc2cccnc12)c1ccc(Br)o1	none
COc1ccccc1N(/N=C1\Sc2ccccc2C1=O)C(C)=O	Shiga toxin inh 60, Cycloheximide cs 24
c1ccc2c(c1)ncn2CCN1CCCCC1	Pf growth 96h inconclusive
Cc1cccc(NC(=S)N(CCc2ccncc2)C(C)C)c1C	Pf growth 96h inconclusive
Cc1ccccc1-n1c(-c2csc(C)c2C)n[nH]c1=S	Shiga toxin inh 46, Cycloheximide cs 17
CCOC(=O)c1sc(=S)n(-c2ccc(OC)cc2)c1C	Pf growth 48h 13.1µM, Pf growth 96h inconclusive
Cc1occc1C(=O)N/N=C/c1ccc(OCc2ccccc2)cc1	Pf growth 48h inconclusive, Pf growth 96h 10.4µM, Shiga toxin inh 63.5, Cycloheximide cs 45.3
Cc1cc(C(=O)Nc2cccnc2)no1	none
CCOc1ccccc1NC(=O)CSc1nnc(-c2ccco2)n1Cc1ccco1	Pf growth 48h inconclusive, Pf growth 96h inconclusive
COc1ccc(OC)c(-c2csc(NC(=O)Cc3ccc(OC)c(OC)c3)n2)c1	none
O=C(NC1CCCCCC1)c1cccc(N2CCCC2=O)c1	Shiga toxin inh 33, Cycloheximide cs 46
CC(=O)c1ccc(Nc2ncnc3c2oc2ccccc23)cc1	Shiga toxin inh 66, Cycloheximide cs 57
Cc1ccc(/C=C2\SC(=S)N(CCC(=O)NNC(=O)c3ccncc3)C2=O)cc1	none
O=C(COc1cccc(C(F)(F)F)c1)NCC(c1ccco1)N1CCCCC1 (stereo unspecified)	Pf growth 48h 15µM, Pf growth 96h inconclusive (no result: Shiga toxin inh, Cycloheximide cs)
O=C(Cc1ccc(Cl)cc1)Nc1ccc(SC(F)F)cc1	Shiga toxin inh 13, Cycloheximide cs 45
COc1ccc(C(=O)Nc2ccccc2C(=O)N/N=C/c2ccccn2)cc1OC	Pf growth 48h 4.15µM, Pf growth 96h 11.7µM, Shiga toxin inh 45.1, Cycloheximide cs 33.9
Cc1cc(Br)cc2cn[nH]c12	none
O=C(CC1C(=O)N(Cc2ccccc2)C(=S)N1CCN1CCOCC1)Nc1ccc(F)cc1 (stereo unspecified)	Pf growth 48h 1.9µM
CCOc1ccccc1C(=O)OCC(=O)NCCNC(=O)COC(=O)c1ccccc1OCC	Pf growth 96h inconclusive
Cc1cc(C)c(S(=O)(=O)NCC(=O)NCc2ccccn2)c(C)c1	Pf growth 96h inconclusive
CCCCCCCCCCCCCCCC(=O)OC[C@H](COP(=O)([O-])OCC[N+](C)(C)C)OC(=O)CCCCCCCCCCCCCCC	none
Cc1ccnc2nc(C(=O)OCC(=O)c3c[nH]c4ccccc34)nn12	none
Cc1ccc(C(=O)NC(=S)Nc2ccccc2C(F)(F)F)cc1	none
Cc1occc1C(=O)NNC(=O)c1ccccc1F	Cycloheximide cs 23.3
COc1ccc(-c2cc(C(=O)OCC(=O)NC3CC3)c3ccccc3n2)cc1	none (no result: Shiga toxin inh, Cycloheximide cs)
Nc1cc(S(=O)(=O)N2CCCCC2)ccc1Oc1ccccc1	none
CCCSc1nnc(CNS(=O)(=O)c2ccc(C)cc2)n1C	none
CCCCCn1c(N2CCN(c3cccc(Cl)c3)CC2)nc2c1c(=O)[nH]c(=O)n2C	Pf growth 96h 5.86µM (no result: Pf growth 48h)
COc1ccc2c(c1)C(=O)CC(c1ccccc1F)O2 (stereo unspecified)	Shiga toxin inh 36, Cycloheximide cs 13
COc1cc(/C=N/Nc2cccc(C)c2)ccc1OC(=O)c1cccs1	Cycloheximide cs 18
Cc1ccc(-n2nc(C)c3c2OC(N)=C(C#N)C3c2ccccc2F)cc1 (stereo unspecified)	Pf growth 48h inconclusive, Pf growth 96h inconclusive
Cc1nc(SCc2nc3ccccc3[nH]2)c2oc3ccccc3c2n1	Pf growth 48h inconclusive, Pf growth 96h inconclusive

Assay outcomes as filed in PubChem BioAssay.
